Screens: PubChem BioAssay, Broad Institute
An excerpt weighted towards active compounds, which were near 3.7% of everything screened.
esBAF inh: Bmi1 luciferase reporter increase in mESCs, primary screen, esBAF inhibitor project, mouse ES cells, Bmi1 luciferase knock-in, single point; 350,000 tested, 2% active; 24 h; 100% = twice the neutral-well signal; reporter increase, % at 12.5 µM; AID 602393, 2012; in the data active = activation above about 40%; inconclusive = no clear call, values can overlap the other calls;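 also: 0% = median of the plate's neutral control wells and 100% = double that signal; a rise in the Bmi1 reporter signal indicates esBAF inhibition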
Wnt bcat act: Wnt/beta-catenin pathway activators, primary screen, cell-based, plate reader, single point | 300,000 tested, 1.2% active | activation, % at 9.35 µM | AID 743398, 2014 | Wnt/beta-catenin reporter cell assay, activator; in the data active = activation above about 30%, passing the limit was not always enough; inconclusive = no clear call, values can overlap the other calls;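 also: 0% = neutral control wells and 100% = positive control wells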
MITF act: activators of MITF-driven TRPM1 promoter reporter, primary screen, cell-based, SK-MEL-5, luciferase, single point; SK-MEL-5 TRPM1-promoter luciferase, 24 h; % of positive control, neutral wells = 0; activation, % at 12.5 µM; 300,000 tested, 0.75% active;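 active = mean activation of at least 80% with every replicate also reaching 80%; inconclusive = mean reaches 80% but some replicate falls short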;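 also: 0% = neutral control wells and 100% = parthenolide positive control wells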
MLL AF4-AF9 inh: inhibitors of AF4 peptide binding to AF9, primary screen, biochemical, AlphaScreen, biotin-AF4 peptide, FLAG-AF9, single point | Protein AF-9 (Homo sapiens), P42568 | inhibition, % at 10 µM | 350,000 tested, 0.47% active;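 active = every replicate reaching a set inhibition limit, whatever the replicate mean, cut at about 25% in these data; inconclusive = mean inhibition reaches that limit but some replicates miss it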;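 also: 0% = plate neutral control median and 100% = total signal loss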
Target sequence (P42568 whole entry, looked up): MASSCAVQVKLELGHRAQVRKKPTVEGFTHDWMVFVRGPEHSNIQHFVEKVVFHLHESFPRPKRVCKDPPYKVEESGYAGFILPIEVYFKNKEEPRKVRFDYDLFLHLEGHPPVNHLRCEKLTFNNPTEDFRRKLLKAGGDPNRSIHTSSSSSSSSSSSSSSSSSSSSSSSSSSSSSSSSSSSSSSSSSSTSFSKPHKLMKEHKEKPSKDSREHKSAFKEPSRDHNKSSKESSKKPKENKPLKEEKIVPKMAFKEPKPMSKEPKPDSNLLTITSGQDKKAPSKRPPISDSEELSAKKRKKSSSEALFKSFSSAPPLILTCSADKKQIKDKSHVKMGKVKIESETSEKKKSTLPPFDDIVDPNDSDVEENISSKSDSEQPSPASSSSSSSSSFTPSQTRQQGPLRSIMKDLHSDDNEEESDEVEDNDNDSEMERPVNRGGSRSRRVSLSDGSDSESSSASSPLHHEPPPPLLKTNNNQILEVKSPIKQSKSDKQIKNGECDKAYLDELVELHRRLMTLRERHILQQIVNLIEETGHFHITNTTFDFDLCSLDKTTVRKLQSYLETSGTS
Ecoli rRNA inh: reduced GFP signal of wild-type E. coli, primary screen, bacterial rRNA inhibitor project, GFP/RFP fluorescence, OD600, single point. GFP signal change (wild-type ribosome), % (concentration not given with the values). 350,000 tested, 1.6% active. AID 720706, 2013. E. coli WT GFP vs humanized-ribosome RFP mutants, 24 h; hits give low values; DMSO median 0, no signal -100;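 active = significant combined selectivity score with lowered wild-type GFP, culture density cut under 30%, mutant RFP and density less affected; inactive = any of these conditions unmet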
* marks the source's active call; other numbers are inactive results; ? = inconclusive; nt = no result given.

SMILES | esBAF inh | Wnt bcat act | MITF act | MLL AF4-AF9 inh | Ecoli rRNA inh
O=c1c2ccccc2oc2cc(-c3ccc(CN4CCOCC4)cc3)ccc12 | 77* | ? | ? | 9 | -17
S=C(Nc1ccccc1)Nc1ccccn1 | 20 | 0 | nt | 0 | 1
O=C(O)CC/C(=N\Nc1ccc(Cl)cc1)c1cccs1 | 8 | 2 | 0 | 12 | -28*
CC(=O)C1=C(C)NC(SCC(N)=O)=C(C#N)C1c1sccc1C (stereo not drawn) | 4 | -2 | 9 | -35 | -18
N#Cc1ccc(OCC(=O)N2CCN(S(=O)(=O)c3ccc(Cl)s3)CC2)cc1 | 7 | 17 | -8 | 0 | -20*
CN(C)c1cccc(C(=O)Nc2ccc3nc4n(c(=O)c3c2)CCCCC4)c1 | 36 | 3 | nt | 7 | -26*
CC1(C)CC(=O)C=C(C2CC2)C1=O | nt | -3 | nt | -3 | 28
O=C(NN=C1CCCCCC1)c1c[nH]c2ccccc12 | nt | 2 | -10 | nt | nt
O=C(N/N=C/c1cccc(O)c1)c1ccc2c(c1)OCCO2 | -19 | 23 | 11 | -8 | -21*
COC(=O)CSc1nc2ccc(C)cc2[nH]1 | -5 | nt | -5 | nt | nt
COc1ccc(NC(=O)Cn2c(=O)oc3cc(S(=O)(=O)N4CCCC4)ccc32)c(OC)c1 | -12 | -2 | nt | -5 | 9
Cc1ccc2oc(C(=O)Nc3cc(C)on3)c(C)c2c1 | 37 | 43* | 21 | -5 | 4
CCOc1ccc(NC(=O)c2nnn(CC(=O)Nc3ccccc3OC)c2N)cc1 | 44* | nt | 16 | nt | nt
COC(=O)Cc1ccc(NC(=O)c2ccccc2Br)cc1 | nt | 1 | 11 | -2 | 7
C[C@@H]1CCCCO[C@H](CN(C)Cc2ccc(Cl)c(Cl)c2)[C@@H](C)CN([C@@H](C)CO)C(=O)c2cc(N(C)C)ccc2O1 | -2 | nt | nt | 61* | -2
C=CC(=O)Nc1cccc(Oc2nc(Nc3ccc(N4CCN(C)CC4)cc3OC)ncc2Cl)c1 | nt | -2 | nt | 63* | -51
O=S(=O)(O)c1cccc(N=Nc2c(O)ccc3ccccc23)c1 | nt | 0 | -5 | 6 | -33*
CC(C)[C@@H](C(=O)NC1CCN(Cc2ccccc2)CC1)N1C(=O)N2CCc3c([nH]c4ccccc34)[C@@]2(C)C1=O | 3 | -1 | 3 | 27* | nt
